# HP1b binding inh: blocks HP1-beta chromodomain binding to methylated histone tails. P83916. AlphaScreen HP1-beta / biotin-H3K9me3 peptide binding. Potency, µM (series often up to 114 µM), for the others: top-dose activity change, negative = inhibition, hits mostly inhibitors. actives 0.56% (n = 390,000). AID 540317; note: potency is the fitted concentration of half-maximal effect; nearly all actives have a fitted effect of over 70% in size
#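 Compound inhibition of the preformed complex between 50 nM HP1-beta and 50 nM biotinylated H3K9me3 peptide was read by AlphaScreen. Buffer was PBS pH 7.4 with 0.01% Tween-20. Incubations ran 30 min at room temperature, with 10 ug/mL donor/acceptor beads.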
# JMJD2A Tudor inh: inhibitors of human JMJD2A Tudor domain; Potency, µM (series often up to 114 µM), for the others: top-dose activity change, negative = inhibition, hits mostly inhibitors; actives 4.4% (n = 390,000); AlphaScreen JMJD2A-Tudor / H3K4me3 peptide binding; O75164; note: potency is the fitted concentration of half-maximal effect; % is set by controls: 0 for no effect and ±100 for the full control effect; nearly all actives have a fitted effect of over 50% in size
# Target sequence (O75164 whole entry, looked up, the tested form may be a part): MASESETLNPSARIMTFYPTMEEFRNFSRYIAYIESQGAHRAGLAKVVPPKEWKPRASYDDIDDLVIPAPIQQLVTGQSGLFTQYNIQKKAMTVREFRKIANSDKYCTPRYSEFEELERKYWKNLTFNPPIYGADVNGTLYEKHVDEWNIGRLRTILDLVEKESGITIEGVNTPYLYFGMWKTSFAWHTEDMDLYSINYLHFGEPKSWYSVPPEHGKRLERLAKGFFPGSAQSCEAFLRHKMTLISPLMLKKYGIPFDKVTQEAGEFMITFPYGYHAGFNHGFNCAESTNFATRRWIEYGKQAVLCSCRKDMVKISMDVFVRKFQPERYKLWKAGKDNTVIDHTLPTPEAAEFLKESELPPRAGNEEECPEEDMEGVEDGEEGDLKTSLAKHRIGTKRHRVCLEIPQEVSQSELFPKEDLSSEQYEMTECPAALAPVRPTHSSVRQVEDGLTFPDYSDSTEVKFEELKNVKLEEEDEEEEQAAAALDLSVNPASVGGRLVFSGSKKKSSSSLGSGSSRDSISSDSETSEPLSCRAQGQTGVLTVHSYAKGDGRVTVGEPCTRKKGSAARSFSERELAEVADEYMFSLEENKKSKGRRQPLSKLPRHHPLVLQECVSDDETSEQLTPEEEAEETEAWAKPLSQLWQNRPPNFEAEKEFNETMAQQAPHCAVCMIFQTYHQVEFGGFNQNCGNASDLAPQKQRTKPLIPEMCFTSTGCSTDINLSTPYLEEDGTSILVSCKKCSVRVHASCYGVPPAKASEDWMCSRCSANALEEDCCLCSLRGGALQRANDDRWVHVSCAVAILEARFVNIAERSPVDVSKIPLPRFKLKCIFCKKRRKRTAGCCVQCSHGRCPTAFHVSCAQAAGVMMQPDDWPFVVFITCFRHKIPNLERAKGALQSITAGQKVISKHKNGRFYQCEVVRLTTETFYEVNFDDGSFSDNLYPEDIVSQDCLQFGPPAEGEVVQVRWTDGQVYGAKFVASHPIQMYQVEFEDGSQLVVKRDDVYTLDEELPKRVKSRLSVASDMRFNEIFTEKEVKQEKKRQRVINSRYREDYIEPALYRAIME
# Six1-Eya2 blk: inhibitors of human Six1/Eya2 interaction; actives 0.56% (n = 360,000); AID 651725; activity change, % (concentration not given with the values); AlphaScreen GST-Six1/His-Eya2 binding, biochemical; active compounds read low; Q15475+O00167; in the data active = activity change below about -65%; inconclusive = mostly about -30% to -63%; note: % is set by controls: 0 for no effect and ±100 for the full control effect
#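 AlphaScreen luminescence read after one hour at 37 °C in darkness. Pin-transferred compounds met GST-Six1 and His-Eya2 protein (5X stock 250 nM/500 nM) plus glutathione donor and Ni-chelate acceptor beads (5X, 50 ug/mL).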
# CtBP-E1A inh: CtBP/E1A binding inhibition. AlphaScreen GST-E1A/His-CtBP binding, 1536-well; active compounds read low. activity change, % (concentration not given with the values). actives 0.49% (n = 340,000); in the data active = activity change below about -65%; inconclusive = mostly about -30% to -63%; note: % is set by controls: 0 for no effect and ±100 for the full control effect
#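 AlphaScreen with 125 nM GST-E1A and 125 nM His-CtBP (5X stocks) in Tris pH 8.0, 300 mM NaCl, BSA, Tween 20, TCEP. Compounds preincubated 2 h at 37 deg C, then glutathione donor/nickel acceptor beads added for 1 h at 37 deg C in dark.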
# G9a block: G9a (human) methyltransferase inhibition | G9a H3K9 monomethylation, AlphaScreen, 2 h | Potency, µM (titrated, usually from 102 µM), without a hit: at the highest dose activity, negative = inhibition, actives largely listed as inhibitors | Q96KQ7 | actives 8.8% (n = 350,000); note: potency is the fitted concentration of half-maximal effect; % is set by controls: 0 for no effect and ±100 for the full control effect; nearly all actives have a fitted effect of over 75% in size
#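 Chemiluminescent proximity detection of H3K9 monomethylation, read after 10 min bead incubation in the dark. Reaction: 20 nM G9a, 500 nM biotin-H3K9 peptide, 20 uM SAM cofactor, 2 h, room temperature, following 15 min enzyme-compound preincubation.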
# BAZ2B inh: inhibitors of human BAZ2B bromodomain | actives 4.4% (n = 360,000) | AID 504333 | AlphaScreen BAZ2B-H3K14Ac peptide displacement | Q9UIF8 | Potency, µM (highest dose often 114 µM), inactives show top-dose activity change, negative = inhibition, usual class: inhibitors; note: potency is the fitted concentration of half-maximal effect; % is set by controls: 0 for no effect and ±100 for the full control effect; nearly all actives have a fitted effect of over 60% in size
#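 Inhibition is scored as reduced AlphaScreen emission. The BAZ2B/b-H3(5-23)K14Ac complex (50 nM each) in PBS pH 7.4, 0.01% Tween-20 meets compound (up to 110 uM) for 30 min at RT before bead addition.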
# * hit, by the source's call; ? = inconclusive; · = no result shown; [ ] = another dose, or the depositor's remark. Compounds with a hit are over-represented: about 10% of the library has one in this group of screens. Unless noted, calls come from the whole dose curve; as a rule, active = well fitted inhibition curve with a large enough effect; inconclusive = small, poorly fitted or top-dose-only effect; inactive = no such curve, though single readings can be large or run the other way.
SMILES,HP1b binding inh,JMJD2A Tudor inh,Six1-Eya2 blk,CtBP-E1A inh,G9a block,BAZ2B inh
CCC(CC)c1nnc(NC(=O)CCS(=O)(=O)Cc2ccccc2)s1,6.2%,-13.7%,3.7,-2.2,17.8µM*,1.2%
Cc1cccc(-c2cnc(C(O)Cc3ccccc3)[nH]2)c1 (configuration not stated),·,·,-6.2,-5.9,·,·
Cc1ccc(N(CC(=O)NCCc2ccc(Cl)cc2)S(=O)(=O)N(C)C)cc1,93.9%,-3.6%,·,·,25.4%[59 µM],22.4%
CCC1CCCCN1S(=O)(=O)c1ccc(NC(=O)CSc2ncccc2C(=O)O)cc1 (configuration not stated),2.2%,-17.7%,-83.5*,5.4,?,0.6%
COCCNC(=O)C1CCN(S(=O)(=O)c2c(C)noc2/C=C/c2cccs2)CC1,14.5%,-18.2%,-2.3,-3.4,-13.6%,-37.9%
O=C(O)CCc1ccc(-c2ccc(F)cc2)n1CC1CCCO1 (configuration not stated),7.4%,-24.1%,-0.8,3.8,?,-5.7%
CC(=O)c1sc(NCCOc2ccc(C)cc2)nc1C,62.5%,-8.8%,-6.5,·,50.1µM*,1.9%
O=C(Nc1ccc(N2CCOCC2)cc1)c1ccc2nc(-c3ccco3)c(-c3ccco3)nc2c1,38.5%,-19.2%,-6.7,-1.7,?,-3.5%
COc1ccc(-c2nc3scc(CCNS(=O)(=O)c4ccccc4F)n3n2)cc1,10.4%,-17.2%,·,·,11.2%[59 µM],-11.2%
O=C(CCNc1ccc(Cc2ccncc2)cc1)c1cccc([N+](=O)[O-])c1,?,44.7µM*,-14.5,-25.7,8.91µM*,25.1µM*
CSc1nnc(C)c(/C=C/Nc2ccc(C)cc2)n1,9.9%,-4.9%,-13.8,-66.6*,5.7%[59 µM],9.0%
CCOc1ccc(NCc2cccn2-c2nnc(N3CCC(C(=O)NCCCN4CCCCC4CC)CC3)s2)cc1 (configuration not stated),-16.8%[57 µM],28.2µM*,?,·,50.1µM*,?
Cc1nc2sc(C(c3ccco3)N3CCc4ccccc4C3)c(O)n2n1 (configuration not stated),-6.0%,56.2µM*,-5.7,-9.4,·,·
CC1=Nc2ccccc2/C1=C\c1nc(-c2ccccc2)oc1O,4.9%,?,-8.7,-10.6,?,?
O=C(NNC(=S)NCc1ccco1)c1ccccc1Br,41.8%,-9.3%,-0.1,1.3,54.9%,2.3%
CC(NC(=O)C(Cc1ccccc1)=NO)c1ccccc1 (configuration not stated),?,-5.6%,-1.0,6.0,·,·
C[C@H](NC(=O)OCc1ccccc1)c1nnc([C@H](Cc2ccccc2)NC(=O)OC(C)(C)C)o1,29.1%,-15.5%,12.4,6.0,21.7%[59 µM],-3.9%
CCOC(=O)c1c(-c2ccc(C)cc2)csc1NC(=O)c1cc(-c2ccc(OC)cc2)on1,30.6%,-11.3%,·,·,5.5%[59 µM],-2.2%
CCOc1cc(N2CCOCC2)c(OCC)cc1NC(=O)CN1CCCC1,4.1%,?,5.2,-8.2,3.16µM*,12.6µM*
COC(=O)c1cc(Cl)c(NC(=O)c2ccc(F)cc2)cc1OC,16.2%,-11.2%,9.0,4.1,1.2%[59 µM],0.4%
CC1(C)CNC(=O)c2sc(NC(=O)CN3CCOCC3)nc2C1,44.6%,20µM*,-0.7,3.0,-12.6%[59 µM],2.6%
CCOC(=O)c1cnn2c(N)c(C#N)cnc12,15.1%,?,-3.1,·,44.7µM*,?
Cc1cccc(NN=C2c3ccccc3-c3ccccc32)c1,15.4%,-24.0%,-8.2,1.6,31.6µM*,-14.2%
COC(=O)[C@@]1(Cc2ccc(F)cc2)[C@H]2c3cc(C(=O)N(C)C)n(Cc4ccccc4)c3C[C@H]2CN1C(=O)c1ccccc1,-15.4%,?,-10.3,-5.1,?,?
Cc1ccc(NC(=S)N(C)C)cc1C,1.4%,-12.3%,-8.7,1.7,·,-6.5%
CCOC(=O)c1c(-c2ccc(C)o2)csc1NC(=O)COC(=O)c1ccc(NC(N)=O)cc1,-0.9%,?,4.3,-6.0,3.55µM*,79.4µM*
